Among the test systems are NCI-H23 lung; NCI-H226 lung; NCI-H322M lung; HOP-62 NSCLC; NCI-H460 lung; HOP-92 NSCLC; NCI-H522 lung; A549/ATCC NSCLC; 786-0 renal; COLO 205 colon; DU-145 prostate; K-562 leukemia; MALME-3M melanoma; MDA-MB-231 breast; SF-268 CNS; SF-295 CNS; SF-539 CNS; UACC-257 melanoma; M14 melanoma.
Holding throughout (experiment): NCI-60 one-dose screen, 48 h (100 = growth as untreated, 0 = no growth, -100 = all killed)
Common to all, as to settings: 10 µM

Each structure is given as a SMILES string. About 83,000 compounds went through this panel and 20% of them were active in at least one assay; those are over-represented in the sample as a whole.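 Cells were grown in 96-well plates and exposed to the test compound at a single concentration for 48 hours; results are reported as percent growth, with values below 10 considered active.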 Values without a mark were called inactive. Active and inactive are the calls of the source.

As to `COc1cccc(-c2ccnc(/N=C(\N)Nc3ccc(S(=O)(=O)Nc4nc(C)cc(C)n4)cc3)n2)c1`, the growth is 98.2% in the assay with NCI-H23 lung; 80.3% with NCI-H226 lung; 107% in the assay on NCI-H322M lung; 84.6% with HOP-62 NSCLC; 106% in the assay on NCI-H460 lung; 106% in the assay on HOP-92 NSCLC. Moreover, the growth in the assay with NCI-H522 lung was 91.5%; in the assay on A549/ATCC NSCLC, 102%; with 786-0 renal, 101%; in the assay on COLO 205 colon, 114%; in the assay on DU-145 prostate, 111%; in the assay with K-562 leukemia it was 92%. Further, the growth in the assay on MALME-3M melanoma was 98%; in the assay on MDA-MB-231 breast it was 95.9%; with SF-268 CNS, 104%; with SF-295 CNS, 93.7%; with SF-539 CNS, 95.2%; in the assay with UACC-257 melanoma, 111%. For the same molecule, in the assay with M14 melanoma, the growth was 114%.

Consider `CC1=C(c2cc(-c3ccc(Cl)cc3)c(C#N)c(N)n2)C(c2ccccc2)NC(=S)N1` (configuration not stated), for which the growth is 76.1% with NCI-H23 lung; 64.4% in the assay with NCI-H226 lung; 96.4% with NCI-H322M lung; 81.3% in the assay with HOP-62 NSCLC; 82.6% in the assay on NCI-H460 lung; 105% with HOP-92 NSCLC. Further, the growth in the assay with NCI-H522 lung was 49.4%; in the assay on A549/ATCC NSCLC, 90.1%; in the assay on 786-0 renal it was 67%; with COLO 205 colon, 80.5%; in the assay on DU-145 prostate, 51.3%; with K-562 leukemia it was 36.9%. For the same molecule, the growth in the assay with MALME-3M melanoma was 4.96% (active); in the assay with MDA-MB-231 breast, 51.9%; in the assay with SF-268 CNS, 51%; in the assay on SF-295 CNS, 78.1%; in the assay with SF-539 CNS, 39.9%; with UACC-257 melanoma it was 77.7%. Further, the growth in the assay with M14 melanoma was 49.8%.

Consider `CC[C@]12C=CCN3CC[C@@]4(c5cc(C#CCNc6ccc(C)c(Nc7nccc(-c8cccnc8)n7)c6)c(OC)cc5N(C)[C@H]4[C@@](O)(C(=O)OC)[C@@H]1OC(C)=O)C32` (some centres not stated), for which the growth in the assay with NCI-H23 lung is 56.3%; in the assay on NCI-H226 lung it was 30.6%; in the assay with NCI-H322M lung it was 90.8%; in the assay on HOP-62 NSCLC, 64.2%; with NCI-H460 lung it was 34.1%; with HOP-92 NSCLC it was 42.2%. Further, the growth with NCI-H522 lung is 58.5%; in the assay with A549/ATCC NSCLC it was 36.8%; with 786-0 renal, 46.3%; in the assay with COLO 205 colon, 31.7%; in the assay with DU-145 prostate, 59.7%; in the assay with K-562 leukemia, 35.1%. For the same molecule, the growth was 61.1% in the assay on MALME-3M melanoma; 39.6% with MDA-MB-231 breast; 57.9% with SF-268 CNS; 39.5% in the assay with SF-295 CNS; 8.99% (active) in the assay on SF-539 CNS; 70.2% with UACC-257 melanoma. The growth in the assay on M14 melanoma was 45.1%.

Regarding `O=C(NO)c1ccc(-c2nc3ccc4[nH]ncc4c3c3c2CCCC3)cc1`, the growth was -56.7% (active) with NCI-H23 lung; -28.8% (active) with NCI-H226 lung; -1.64% (active) in the assay with NCI-H322M lung; 0.238% (active) with HOP-62 NSCLC; -43.4% (active) with NCI-H460 lung; -16.6% (active) with HOP-92 NSCLC. Also, the growth with NCI-H522 lung was -43% (active); with A549/ATCC NSCLC, 6.83% (active); with 786-0 renal, -8.73% (active); with COLO 205 colon, -20.1% (active); with DU-145 prostate, 1.34% (active); in the assay with K-562 leukemia, 10.1%. The growth with MALME-3M melanoma is -80.5% (active); in the assay on MDA-MB-231 breast it was -27.6% (active); with SF-268 CNS, -53.6% (active); in the assay with SF-295 CNS, -17.9% (active); with SF-539 CNS, -97.4% (active); in the assay with UACC-257 melanoma, -18.8% (active). Also, the growth with M14 melanoma is -62.5% (active).

Turning to `N#Cc1ccc(-c2nn(-c3ccc(C(=O)O)cc3)cc2CNc2ccc(Cl)cc2)cc1`, the growth with NCI-H23 lung is 73.3%; in the assay on NCI-H226 lung, 85%; with NCI-H322M lung it was 88.8%; in the assay with HOP-62 NSCLC, 81.3%; with NCI-H460 lung it was 93.1%; in the assay on HOP-92 NSCLC, 133%. The growth in the assay on NCI-H522 lung was 81.3%; with A549/ATCC NSCLC, 84.6%; with 786-0 renal, 87.2%; in the assay on COLO 205 colon, 142%; with DU-145 prostate, 97.6%; in the assay with K-562 leukemia, 69.4%. Moreover, the growth in the assay on MALME-3M melanoma is 102%; in the assay with MDA-MB-231 breast it was 90.6%; with SF-268 CNS it was 78.6%; in the assay with SF-295 CNS, 63.3%; in the assay with SF-539 CNS, 80.1%; with UACC-257 melanoma, 97.8%. Moreover, the growth in the assay on M14 melanoma is 83.4%.

`O=C(CSc1nnc(-c2c[nH]c3ccccc23)n1-c1ccccc1)c1ccccc1`: the growth in the assay on NCI-H23 lung was 44.9%; in the assay with NCI-H226 lung it was 4.48% (active); with NCI-H322M lung it was 81.2%; in the assay on HOP-62 NSCLC, 23.4%; in the assay with NCI-H460 lung, 61.8%; with HOP-92 NSCLC it was 47%. In addition, the growth in the assay on NCI-H522 lung was 71.6%; in the assay on A549/ATCC NSCLC, 85.5%; in the assay with 786-0 renal, 29.6%; in the assay on COLO 205 colon, 93.4%; in the assay with DU-145 prostate, 85.7%; in the assay with K-562 leukemia it was 52.8%. Further, the growth in the assay on MALME-3M melanoma is 37.4%; in the assay on MDA-MB-231 breast it was 27%; in the assay on SF-268 CNS, 31.7%; in the assay on SF-295 CNS, 72%; with SF-539 CNS, 7.59% (active); in the assay on UACC-257 melanoma, 103%. For the same molecule, the growth in the assay on M14 melanoma is 73.6%.

Consider `O=C(Nc1cccc(C(F)(F)F)c1)c1cncc(C#Cc2cnc3ccc(N4CCOCC4)nn23)c1`, for which the growth in the assay on NCI-H23 lung is -58.7% (active); in the assay on NCI-H226 lung, -4.93% (active); in the assay with NCI-H322M lung, 5.52% (active); in the assay with HOP-62 NSCLC it was 6.8% (active); in the assay with NCI-H460 lung, 0.042% (active); with HOP-92 NSCLC it was -48% (active). Further, the growth is -34.1% (active) with NCI-H522 lung; 7.95% (active) in the assay on A549/ATCC NSCLC; -22.9% (active) in the assay with 786-0 renal; -48% (active) in the assay on COLO 205 colon; 0.548% (active) with DU-145 prostate; 9.1% (active) with K-562 leukemia. Moreover, the growth was -29.7% (active) with MALME-3M melanoma; -8.01% (active) with MDA-MB-231 breast; -31% (active) in the assay on SF-268 CNS; -8.57% (active) in the assay on SF-295 CNS; -88.1% (active) in the assay on SF-539 CNS; 3.22% (active) with UACC-257 melanoma. Further, in the assay with M14 melanoma, the growth was -49.3% (active).

On to `CCN1CCN(Cc2ccc(C(=O)Nc3cccc(-c4cn(-c5ccc6oc(=O)ccc6c5)nn4)c3)cc2C(F)(F)F)CC1`, for which the growth in the assay on NCI-H23 lung was -100% (active); in the assay on NCI-H226 lung, -82.1% (active); in the assay with NCI-H322M lung, -100% (active); in the assay with HOP-62 NSCLC, -99.5% (active); in the assay with NCI-H460 lung, -100% (active); with HOP-92 NSCLC, -18% (active). For the same molecule, the growth with NCI-H522 lung is -100% (active); in the assay with A549/ATCC NSCLC it was -100% (active); with 786-0 renal it was -100% (active); in the assay with COLO 205 colon, 48.1%; in the assay with DU-145 prostate it was -100% (active); with K-562 leukemia, -61.7% (active). The growth is -100% (active) in the assay with MALME-3M melanoma; -100% (active) in the assay with MDA-MB-231 breast; -32.5% (active) with SF-268 CNS; -100% (active) in the assay with SF-295 CNS; -100% (active) with SF-539 CNS; -49.9% (active) with UACC-257 melanoma. Further, the growth in the assay on M14 melanoma is -100% (active).

The values are drawn from PubChem BioAssay (NCI).
